# Measured values as given in PubChem BioAssay (NCATS).
# Inconclusive results are not listed. The source made the active and inactive calls. Calls follow the shape of the dose curve; as a rule, active = well fitted curve in the direction sought with a large enough effect; inconclusive = small, poorly fitted or top-dose-only effect, or another doubt; inactive = no such curve, though single readings can be large; an effect the other way counts as inactive or inconclusive.
# Assay: High Content Imaging Cell-Based qHTS for Inhibitors of the mTORC1 Signaling Pathway in MEF (Tsc2-/-, p53-/-) Cells (AID 2666);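 also: percent of cells scored positive for phospho-rpS6 Ser235/236 immunostaining by imaging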
# Conditions: series mostly up to 38.3 µM
# Summary of the method: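 Cells were plated, dosed with compound after 24 hrs, and incubated another 24 hrs at 37 degree Celsius. Fixed cells were immunostained for phospho-rpS6 Ser235/236 and counterstained, and the normalized signal was scored as % active cells against rapamycin and DMSO controls.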
row,Structure (SMILES),outcome
1,Fc1cccc(/C=N/N=C/c2cccc(F)c2)c1,inactive
2,CC(C)(C)c1ccc(S(=O)(=O)/C=C/C#N)cc1,inactive
3,COc1ccccc1N1CCN(CCCCNS(=O)(=O)c2cccc3c(N(C)C)cccc23)CC1,inactive
4,CC(C)Cc1ccc([C@H](C)C(=O)O)cc1,inactive
5,CN1CCc2cccc3c2C1Cc1ccc(O)c(O)c1-3 (configuration not stated),inactive
6,CN1CCc2ccccc2Cc2[nH]c3ccccc3c2CC1,inactive
7,CC(=O)N[C@H](C(=O)O)C(C)(C)SN=O,inactive
8,O=C(/C=C/c1ccc(O)c(O)c1)OCCc1ccccc1,inactive
9,Cc1cc(NC(=O)Nc2ccc3c(ccn3C)c2)sn1,inactive
10,O=C(O)CC[C@@H](C(=O)O)N1C(=O)c2ccccc2C1=O,inactive
11,CN(C)CCC(c1ccc(Cl)cc1)c1ccccn1 (configuration not stated),inactive
12,C=CC(N)CCC(=O)O (configuration not stated),inactive
13,CCCN(CC1CC1)c1nc(C)nc(Nc2c(Cl)cc(Cl)cc2Cl)c1Cl,inactive
14,CN(C)c1nc(N)c(C(=O)N=C(N)N)nc1Cl,inactive
15,CN1CCc2cc(O)c(O)cc2C(c2ccccc2)C1 (configuration not stated),inactive
16,CCN1/C(=C/C(C)=O)Sc2ccc(OC)cc21,inactive
17,NCCNC(=O)c1ncsc1-c1cccc(F)c1,inactive
18,CCCn1c(=O)c2[nH]c(-c3ccc(OCC(=O)NCCN)cc3)nc2n(CCC)c1=O,inactive

row,Structure (SMILES),outcome
1,Ic1ccc(N2CCN(Cc3c[nH]c4ncccc34)CC2)cc1,inactive
2,COc1ccc(/C=C/C(=O)Nc2ccccc2C(=O)O)cc1OC,inactive
3,O=C(O)[C@@H]1C[C@@H](C(=O)O)N1,inactive
4,O=C1NC(O)=NC1(c1ccccc1)c1ccccc1,inactive
5,COc1cc(C(O)CO)ccc1OS(=O)(=O)O (configuration not stated),inactive
6,NO,inactive
7,COc1cc2nc(N3CCN(C(=O)OCc4ccccc4)C(C(=O)NC(C)(C)C)C3)nc(N)c2cc1OC (configuration not stated),inactive
8,OC[C@H]1O[C@@H](n2cnc3c(NC4CCCCC4)ncnc32)[C@H](O)[C@@H]1O,inactive
9,O=c1[nH]c2cc([N+](=O)[O-])c([N+](=O)[O-])cc2[nH]c1=O,inactive
10,c1ccc(-c2ccccn2)nc1,inactive
11,CCCCN1CCC(n2c(=O)[nH]c3ccccc32)CC1,inactive
12,Oc1cc(O)cc(/C=C/c2ccc(O)c(O)c2)c1,inactive
13,O=C(O)CNC(=O)C(CS)Cc1ccccc1 (configuration not stated),inactive
14,O=C(O)c1cc(=O)c2ccccc2[nH]1,inactive
15,COc1ccc(NC(=O)/C=C/c2ccc(Cl)cc2)cc1,inactive
16,Cn1c(=O)c2[nH]c(-c3ccccc3)nc2n(C)c1=O,inactive
17,OCC1O[C@H](O)C(Cl)C(O)C1O (some centres not stated),inactive
18,O=C(O)[C@@H]1C[C@H](C(=O)O)N1,inactive

# Assay: High Content Imaging Cell-Based qHTS for Inhibitors of the mTORC1 Signaling Pathway in MEF Cells (AID 2667);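 also: Tsc2-/- p53-/- MEFs stably re-expressing wild-type Tsc2 exposed 24 h; plate controls were DMSO wells for no effect and rapamycin control wells for full effect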
# Conditions: series mostly up to 38.3 µM; activity change, negative = inhibition: at the top concentration
# Summary of the method: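 Immunofluorescence for rpS6 phosphorylation in MEFs of Tsc2-/-, p53-/- background rescued with WT Tsc2. Compound exposure lasted 24 hrs. Inhibition was scored against rapamycin-treated control wells.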
row,Structure (SMILES),"activity change, negative = inhibition"
1,Fc1cccc(/C=N/N=C/c2cccc(F)c2)c1,-100% (inactive)
2,CC(C)(C)c1ccc(S(=O)(=O)/C=C/C#N)cc1,-100% (inactive)
3,CC(C)Cc1ccc([C@H](C)C(=O)O)cc1,-100% (inactive)
4,CN1CCc2cccc3c2C1Cc1ccc(O)c(O)c1-3 (configuration not stated),-100% (inactive)
5,CN1CCc2ccccc2Cc2[nH]c3ccccc3c2CC1,-100% (inactive)
6,CC(=O)N[C@H](C(=O)O)C(C)(C)SN=O,-100% (inactive)
7,Cc1cc(NC(=O)Nc2ccc3c(ccn3C)c2)sn1,-100% (inactive)
8,O=C(O)CC[C@@H](C(=O)O)N1C(=O)c2ccccc2C1=O,-100% (inactive)
9,CN(C)CCC(c1ccc(Cl)cc1)c1ccccn1 (configuration not stated),-100% (inactive)
10,C=CC(N)CCC(=O)O (configuration not stated),-100% (inactive)
11,CCCN(CC1CC1)c1nc(C)nc(Nc2c(Cl)cc(Cl)cc2Cl)c1Cl,-100% (inactive)
12,CN(C)c1nc(N)c(C(=O)N=C(N)N)nc1Cl,-100% (inactive)
13,CCN1/C(=C/C(C)=O)Sc2ccc(OC)cc21,-100% (inactive)
14,NCCNC(=O)c1ncsc1-c1cccc(F)c1,-100% (inactive)
15,CCCn1c(=O)c2[nH]c(-c3ccc(OCC(=O)NCCN)cc3)nc2n(CCC)c1=O,-100% (inactive)
16,Ic1ccc(N2CCN(Cc3c[nH]c4ncccc34)CC2)cc1,-100% (inactive)

row,Structure (SMILES),"activity change, negative = inhibition"
1,COc1ccc(/C=C/C(=O)Nc2ccccc2C(=O)O)cc1OC,-100% (inactive)
2,O=C(O)[C@@H]1C[C@@H](C(=O)O)N1,-100% (inactive)
3,O=C1NC(O)=NC1(c1ccccc1)c1ccccc1,-100% (inactive)
4,COc1cc(C(O)CO)ccc1OS(=O)(=O)O (configuration not stated),-100% (inactive)
5,NO,-100% (inactive)
6,OC[C@H]1O[C@@H](n2cnc3c(NC4CCCCC4)ncnc32)[C@H](O)[C@@H]1O,-100% (inactive)
7,O=c1[nH]c2cc([N+](=O)[O-])c([N+](=O)[O-])cc2[nH]c1=O,-100% (inactive)
8,c1ccc(-c2ccccn2)nc1,-100% (inactive)
9,CCCCN1CCC(n2c(=O)[nH]c3ccccc32)CC1,-100% (inactive)
10,O=C(O)CNC(=O)C(CS)Cc1ccccc1 (configuration not stated),-100% (inactive)
11,O=C(O)c1cc(=O)c2ccccc2[nH]1,-100% (inactive)
12,COc1ccc(NC(=O)/C=C/c2ccc(Cl)cc2)cc1,-100% (inactive)
13,Cn1c(=O)c2[nH]c(-c3ccccc3)nc2n(C)c1=O,-100% (inactive)
14,OCC1O[C@H](O)C(Cl)C(O)C1O (some centres not stated),-100% (inactive)
15,O=C(O)[C@@H]1C[C@H](C(=O)O)N1,-100% (inactive)
